From PubChem BioAssay (Tox21) come the findings set out here.

Inconclusive results are not listed. Entries that show only a call come without a potency. The source made the active and inactive calls. The call rests on the fitted dose curve; in most records, active means well fitted cell-killing curve with a large enough effect in the repeat runs; inconclusive means weak or mixed curves, or effect the other way; inactive means flat fitted curve, though single readings scatter.

This experiment can be described thus: cAMP Responsive Elements (CRE) small molecule agonists, cell-based qHTS assay: qHTS cell viability counter screen (AID 2060914). Further: nearly all actives have a fitted effect of over 50% in size. Particulars: CRE-bla HEK293T viability, CellTiter-Glo luminescence, 5 h; series mostly up to 92.4 µM. A digest of the protocol:
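Luminescence read-out (CellTiter-Glo, 30 min RT) of ATP-based viability in CRE-bla HEK 293T cells, run in the same wells as the β-lactamase reporter assay after 3 h compound treatment at 37 °C.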
(In general: Quantitative high-throughput screening tests each substance at several concentrations.)
With `O=C1c2cccc(O)c2C(=O)c2c(O)cccc21`, the Potency result was “inactive”. With `CCOC(N)=O`, the Potency result is “inactive”.

Turning to `O=[N+]([O-])c1ccc(F)c(Cl)c1`, the Potency result is “inactive”. On the same count and under the same terms, under `CC1(C)S[C@@H]2[C@H](NC(=O)COc3ccccc3)C(=O)N2[C@H]1C(=O)O` stands “inactive”; under `O=C(OCc1ccccc1)c1ccccc1O`, “inactive”. Still for that read-out and setting: under `CCCC(=O)OC[C@@H](OC(=O)CCC)[C@@H](OC(=O)CCC)[C@H](Cn1c2nc(=O)[nH]c(=O)c-2nc2cc(C)c(C)cc21)OC(=O)CCC` stands “inactive”; under `CN(C)CCOC(c1ccccc1)c1ccccc1`, “inactive”.

With `CC(C)(Oc1ccc(C2CC2(Cl)Cl)cc1)C(=O)O` (stereo not given), the Potency entry is “inactive”. Still for that read-out and setting: then `OCc1ccccn1`, with “inactive”; and `CC(=N\O)/C(C)=N/O`, with “inactive”; and `Nc1ccnc(=O)[nH]1`, with “inactive”.

As for `C/C=C(/C(=C/C)c1ccc(O)cc1)c1ccc(O)cc1`, the Potency result is “inactive”. On the same count and under the same terms, under `O=Cc1ccc(O)c(O)c1O` stands “inactive”; under `OC[C@H]1O[C@H](O[C@]2(CCl)O[C@H](CCl)[C@@H](O)[C@@H]2O)[C@H](O)[C@@H](O)[C@H]1Cl`, “inactive”; under `CCO[Si](OCC)(OCC)c1ccccc1`, “inactive”. Same read-out and setting: under `CCCCCCCCCCCCCCCC(=O)OC/C=C(C)/C=C/C=C(C)/C=C/C1=C(C)CCCC1(C)C` stands “inactive”.

In the case of `CC(=O)O[C@]1(C(C)=O)CC[C@H]2[C@@H]3C[C@H](C)C4=CC(=O)CC[C@]4(C)[C@H]3CC[C@@]21C`, the Potency result was “inactive”.

`C=C[Si](OC)(OC)OC`: the Potency entry was “inactive”.

As to `CNCCC(Oc1ccccc1OC)c1ccccc1` (stereo not given), the Potency entry is “inactive”. Turning to `CN(C)CCOc1ccccc1Cc1ccccc1`, the Potency result was “inactive”. Same read-out and setting: under `CCCCCC` stands “inactive”; under `CO[Si](CCCNCCC[Si](OC)(OC)OC)(OC)OC`, “inactive”.

On to `Cc1cnc(NS(=O)(=O)c2ccc(N)cc2)nc1`, for which the Potency entry is “inactive”.

For `NC(=O)OCC(COC(N)=O)c1ccccc1`, the Potency entry is “inactive”. On the same count and under the same terms, under `CC1=CCC(C(C)C)C=C1` (stereo not given) stands “inactive”.

As to `Cc1cc(=O)[nH]c(C(C)C)n1`, the Potency entry is “inactive”. Consider `C1=CCC2CC=CC2C1` (stereo not given), for which the Potency result was “inactive”. The same measure, in the same setting: under `O=C(NS(=O)(=O)/C=C/c1cccs1)c1ccc(F)cc1Br` stands “inactive”; under `Cc1cc(C)n(CO)n1`, “inactive”; under `COc1ccc2c(c1)c(CC(=O)OCC(=O)O)c(C)n2C(=O)c1ccc(Cl)cc1`, “inactive”. Still for that read-out and setting: under `Cc1cc(O)c2c(c1)C(=O)c1cccc(O)c1C2=O` stands “inactive”; under `CC1(C)S[C@@H]2[C@H](N=CN3CCCCCC3)C(=O)N2[C@H]1C(=O)O`, “inactive”; under `COC(=O)[C@@H]1[C@H]2C[C@H]3c4[nH]c5ccccc5c4CCN3C[C@@H]2CC[C@@H]1O`, “inactive”. Same read-out and setting: then `OC[C@@H](O)[C@@H](O[C@@H]1O[C@H](CO)[C@H](O)[C@H](O)[C@H]1O)[C@H](O)[C@@H](O)CO`, with “inactive”; and `CCCCOc1cc(C(=O)OCCN(CC)CC)ccc1N`, with “inactive”; and `Clc1cc(Cl)c(Cl)cc1Cl`, with “inactive”.

As for `COCCOCCOCCOCCOCCO`, the Potency entry was “inactive”. `CCOC(C)(C)C`: the Potency entry was “inactive”. Same read-out and setting: under `Cc1ccc(C(N)=O)cc1N` stands “inactive”.

On to `O=C(O)CN(CCOCCOCCN(CC(=O)O)CC(=O)O)CC(=O)O`, for which the activity change, negative = cytotoxicity was -3.94% [at 0.349 µM] (inactive).
